For 65 compounds, Potency results are on record in PubChem BioAssay AID1460 (National Center for Advancing Translational Sciences (NCATS), 2008).

In all, about 270,000 compounds went through this assay and about 5,800 (2.1%) were called active. A call without a number means that no potency is given here. Not shown: some 16% with an inconclusive outcome. This is one part of a sample in which actives are shown more often than they occur. Calls follow the shape of the dose curve; as a rule, active = well fitted inhibition curve with a large enough effect; inconclusive = small, poorly fitted or top-dose-only effect; inactive = flat fitted curve, though single readings scatter.
Potency is read from the fitted curve at half-maximal effect.

Sequence of Microtubule-associated protein tau (Homo sapiens) (P10636 561-689 P618L limits assumed): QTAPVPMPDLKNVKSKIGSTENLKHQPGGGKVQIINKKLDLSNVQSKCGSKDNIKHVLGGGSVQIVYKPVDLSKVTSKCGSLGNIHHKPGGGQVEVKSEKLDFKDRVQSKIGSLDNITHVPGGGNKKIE

This assay concerns the target Microtubule-associated protein tau (Homo sapiens) (UniProt P10636). The assay is described as follows: qHTS for Inhibitors of Tau Fibril Formation, Thioflavin T Binding. Also: nearly all actives have a fitted effect of over 55% in size. Particulars: recombinant tau K18 P301L, heparin-induced fibrillization, ThT fluorescence; series mostly up to 57.4 µM. Put shortly:
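ThT emission at 510 nm, taken 1 hr after adding 30 uM dye, quantifies aggregates formed when 20 uM heparin acts on human tau K18 P301L for 6 hr at 37 C.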
(In general: In qHTS, concentration-response curves come from the screen itself.)
Consider `CC1Cc2cc(S(=O)(=O)CCC(=O)Nc3ccc(F)c(Cl)c3)ccc2N1C(=O)C1CC1` (stereo not given), for which the Potency result was “inactive”.

On to `O=C(NC(Nc1nc2ccc([N+](=O)[O-])cc2s1)(C(F)(F)F)C(F)(F)F)c1ccccc1`, for which the Potency result is “inactive”.

For `O=C(N/N=C/c1ccc([N+](=O)[O-])cc1)c1c[nH]c2ccccc12`, the Potency was 2.82 µM (active).

Turning to `COc1ccc(Cn2ccn(CC(=O)Nc3cc(C)ccc3C)c(=O)c2=O)cc1`, the Potency entry is “inactive”.

Turning to `O=C(Nc1nc2cc3c(cc2s1)OCCO3)c1cccc(S(=O)(=O)N2CCOCC2)c1`, the Potency result is “inactive”.

`COc1ccc(C(=O)NN2C(=O)C3C(c4ccccc4)C=CC(c4ccccc4)C3C2=O)cc1` (stereo not given): the Potency entry is “inactive”.

On to `Oc1ccc(-c2csc(Nc3cccnc3)n2)cc1`, for which the Potency was 15.8 µM (active).

As to `O=C(CCc1cn(Cc2ccc(F)cc2)c2ccccc12)NC1CCCCC1`, the Potency result is “inactive”.

Consider `COc1ccc(C=Nc2cccc3ncccc23)cc1`, for which the Potency entry was “inactive”.

With `Cc1cccc(C2=N/C(=C/c3cccs3)C(=O)O2)c1`, the Potency result is “inactive”.

Turning to `Cc1ccc2nc(SCc3nnc(-c4ccccc4[N+](=O)[O-])o3)c(C#N)cc2c1`, the Potency result is “inactive”.

As for `Cc1ccc(S(=O)(=O)c2ccc(Oc3ccccc3)cc2)cc1`, the Potency result is “inactive”.

Regarding `COc1ccccc1CN1CCC(CNC(=O)c2cnn(-c3cccc(Cl)c3)c2C2CCN(C(=O)OC(C)(C)C)CC2)CC1`, the Potency entry is “inactive”.

`CCc1cccc(C)c1Nc1c(-c2ccc(N(C)C)cc2)nc2ncccn12`: the Potency is 14.1 µM (active).

Consider `CC1CCN(S(=O)(=O)c2ccc3c(ccn3CCC(=O)NCc3ccc(N(C)C)cc3)c2)CC1`, for which the Potency entry was “inactive”.

In the case of `Cc1c(-c2nc(-c3ccc4c(c3)OCO4)no2)nnn1-c1ccc(Br)cc1F`, the Potency entry is “inactive”.

For the compound `Cc1ccc(N2CC(NC(=O)Cc3cccs3)CC2=O)cc1` (stereo not given), the Potency entry was “inactive”.

On to `CCOC(=O)c1sc(NC(=O)c2ccncc2)nc1C`, for which the Potency entry is “inactive”.

Consider `CC(=O)N/C(=C/c1ccc(Cl)cc1)C(=O)NCCc1c[nH]c2ccccc12`, for which the Potency result was “inactive”.

For the compound `CCOc1ccc(NC(=O)C(=O)NCCc2csc3nc(-c4ccccc4F)nn23)cc1`, the Potency entry is “inactive”.

For `Cc1ccc(NC(=O)c2cc3cc(C)ccc3n2C)cc1`, the Potency entry is “inactive”.

Regarding `Cc1ccc(C(=O)COC(=O)CCCC(=O)NC2CCCCC2)cc1[N+](=O)[O-]`, the Potency result was “inactive”.

Take `CCc1ccc(-c2cc(C(=O)NCc3ccco3)c3ccccc3n2)s1`: the Potency is 25.1 µM (active).

Consider `COc1ccc(Cn2ccn(Cc3cccc(OC)c3)c(=O)c2=O)cc1`, for which the Potency result was “inactive”.

For `CCCN(CCC)S(=O)(=O)c1ccc(C(=O)Nc2sc3c(c2C(=O)OC)CCN(CC)C3)cc1`, the Potency entry is “inactive”.

In the case of `CCN1/C(=C\c2ccc3ccccc3[n+]2CC)Sc2cc(C)ccc21`, the Potency is 15.8 µM (active).

For the compound `Cc1nn(-c2ccc(F)cc2)c(-n2cccc2)c1C(=O)N1CCN(c2ccccc2)CC1`, the Potency entry was “inactive”.

For `C=CCOc1ccc(/C=N/NC(=O)C(C)Sc2ccccn2)cc1OCC` (stereo not given), the Potency result is “inactive”.

With `CCC1S/C(=N/N=C/c2ccco2)NC1=O` (stereo not given), the Potency entry was “inactive”.

Take `CCOc1ccc(NC(=O)c2cn(C3CCCCC3)c(=O)c3c2c2ccccc2n3C)cc1`: the Potency entry is “inactive”.

With `COc1cc(/C=N\NC(=O)CNC(=O)c2cccc([N+](=O)[O-])c2)ccc1O`, the Potency result is “inactive”.

`OCCN1CCN(C(=S)c2ccc(-c3ccccc3)cc2)CC1`: the Potency entry was “inactive”.

Consider `COc1ccc(CCNC(=O)Cn2c(=O)cc(C(F)(F)F)c3c(C)nn(C)c32)c(OC)c1`, for which the Potency result is “inactive”.

Consider `COc1cc(C(=S)NCc2ccccc2)cc(Br)c1O`, for which the Potency was 35.5 µM (active).

Consider `Cc1ccc(Cn2c(=O)n(-c3ccc(C)cc3)c(=O)c3c2c2cc(C)ccc2n3C)cc1`, for which the Potency result is “inactive”.

On to `COc1cc(/C=N/NC(=O)CCc2n[nH]c(=O)[nH]c2=O)ccc1O`, for which the Potency entry was “inactive”.

With `CC1=Nc2cc(C(=O)NCc3ccc(C)cc3)ccc2Sc2ccc(Cl)cc21`, the Potency entry is “inactive”.

Consider `O=C(CN1CCN(c2ccccn2)CC1)N1CCc2ccccc21`, for which the Potency result was “inactive”.

Consider `COc1ccc2cc1Oc1ccc(cc1)C[C@H]1c3cc(c(OC)cc3CCN1C)Oc1c(O)c(OC)cc3c1[C@H](C2)N(C)CC3`, for which the Potency entry was “inactive”.

As to `O=C(CSc1cn(CC(=O)N2CCOCC2)c2ccccc12)Nc1ccccc1`, the Potency entry was “inactive”.

For `O=c1cc(CSc2ncn[nH]2)[nH]c2ccc(F)cc12`, the Potency entry is “inactive”.

In the case of `CC1CCC(NS(=O)(=O)c2ccc3c(c2)n(C)c(=O)c(=O)n3C)CC1` (stereo not given), the Potency entry is “inactive”.

As for `Cn1ccc2cc(S(=O)(=O)N3CCCC(C(=O)NCc4ccccc4F)C3)ccc21` (stereo not given), the Potency result is “inactive”.

Turning to `CCOC(=O)c1c(C)[nH]c(C)c1S(=O)(=O)NCC(=O)NCc1cccc(C)c1`, the Potency result is “inactive”.

As for `COc1cc2c(cc1OC)C(COc1ccc(F)cc1)N(C(=O)c1ccccc1F)CC2` (stereo not given), the Potency entry is “inactive”.

On to `CCOc1ccc(NC(=O)Cn2c(=O)n(CCCC(=O)NCc3ccc4c(c3)OCO4)c(=O)c3ccccc32)cc1`, for which the Potency entry was “inactive”.

`O=c1[nH]n2c(=O)c3c([nH]c2c1N=Nc1ccccc1)CCC3`: the Potency is 3.16 µM (active).

Take `CCOC(=O)C1=NO[C@@]2(C=C(Br)C(=O)[C@H]3O[C@H]32)C1`: the Potency is 15.8 µM (active).

`CN(C(=O)CSc1nc2ccc(NC(=O)COc3ccccc3)cc2s1)c1ccccc1`: the Potency result was “inactive”.

Regarding `O=C(Cc1ccc(Br)cc1)N1CCN(c2ccccn2)CC1`, the Potency entry was “inactive”.

`Cc1nnc(C)n1-c1ccc(C(=O)Nc2cccc(Br)c2)cc1`: the Potency entry is “inactive”.

`C/C(=N\NC(=O)c1cccnc1)c1ccc(-c2ccccc2)cc1`: the Potency result was “inactive”.

For the compound `COc1ccc(NC(=O)CSc2nccn2C2CCCC2)cc1OC`, the Potency entry is “inactive”.

With `COc1ccc(NC(C)=O)cc1NC(=O)CN1CCN(c2ccc(F)cc2)CC1`, the Potency entry is “inactive”.

On to `Cc1cc(F)ccc1NS(=O)(=O)c1ccc(-n2cccn2)cc1`, for which the Potency entry is “inactive”.

With `O=C(CCc1ccccc1)NCc1ccc2c(c1)CCN2C(=O)c1ccccc1`, the Potency result is “inactive”.

With `CCOC(=O)c1sc(=S)n(-c2cccc(OC)c2)c1N`, the Potency result was “inactive”.

Consider `COCCNC(=O)Nc1ccc2nc(-c3ccco3)c(-c3ccco3)nc2c1`, for which the Potency is 3.98 µM (active).

In the case of `CCCNC(=O)C1CCN(c2nc3ccc(C)cc3[nH]2)CC1`, the Potency entry is “inactive”.

For `OCCC1CN(Cc2ccccc2-c2ccco2)CCN1Cc1ccsc1` (stereo not given), the Potency entry was “inactive”.

On to `CCN(CC)C(=O)CSc1nc2cc3c(cc2c(=O)n1CCCC(=O)NCc1ccc2c(c1)OCO2)OCO3`, for which the Potency entry is “inactive”.

Regarding `C=Cc1ccc(Cn2c(C(=O)O)c(CNC3CCCC3)c3ccc(C)cc32)cc1`, the Potency result was “inactive”.

For the compound `COc1ccc(Br)cc1/C=N/n1c(C)nnc1C`, the Potency result was “inactive”.

Take `Cc1nc2ccccc2nc1N/N=C/c1ccc(O)cc1O`: the Potency is 14.1 µM (active).

As for `O=C(NN=C1CCC(=NNC(=O)c2cccnc2)CC1)c1cccnc1`, the Potency was 39.8 µM (active).
